Assay results reported in PubChem BioAssay (EPA / NIEHS).
“And” between values parts separate entries of the source, which are not always exact repeats. Equal entries are not always repeated. The source made the active and inactive calls. How the source made its calls: active means hit-call score of the fitted dose curve at least 0.9, where 1 is the maximum; inactive means score below 0.9.

Read-out: Cytochrome P450 3A7 (Homo sapiens) (UniProt P24462)
Test: LTEA_HepaRG_CYP3A7: Life Technologies and Expression Analysis (LTEA) Assay for CYP3A7 using HepaRG (AID 2283492)
Details: mRNA level, 48 h; actives raise or lower the signal
Protocol: LTEA_HepaRG is a cell based, multiplexed-readout assay that uses HepaRG, a human liver cell line, with measurements taken at 48 hours after chemical dosing on a 96-well plate.LTEA_HepaRG_CYP3A7 is one of 102 assay component(s) measured in the LTEA HepaRG cell culture assay. It is a marker of NR mediated metabolism/Undifferentiated hepatocyte.Data from the assay component LTEA_HepaRG_CYP3A7 was analyzed into 1 endpoint. This assay endpoint, LTEA_HepaRG_CYP3A7, was analyzed with bidirectional fitting relative to DMSO as the negative control and baseline of activity. Using a type of inducible reporter, measures of mRNA induction for gain or loss-of-signal activity can be used to understand regulation of transcription factor activity. To generalize the intended target to other relatable targets, this assay endpoint is annotated to the cyp intended target family, where the subfamily is xenobiotic metabolism.
A total of 1060 chemcials from the ToxCast library were tested in eight-point concentration-response experiments. Cell culture and cytotoxicity assays were conducted at Thermo Fisher Scientific's Custom Services facility (Madison, WI). A single lot of human HepaRG cells (Thermo Fisher Scientific, Frederick, MD) was used for the cell culture experiments. 96-well format collagen type I coated plates of human HepaRG cells were prepared using established methods. Briefly, cryopreserved HepaRG cells were thawed, plated at a density of approximately 100,000 cells/well in HepaRG Thaw, Plate, and General Purpose media (HPRG770, Thermo Fisher Scientific), and incubated for 48 hours. 0.5% DMSO was selected as vehicle control to balance the requisite need of DMSO in HepaRG cultures to maintain differentiation (for example, baseline metabolism, proportions of hepatocytes vs. cholangiocytes), while enabling further hepatic receptor pathway activation (for example, PXR and CAR) in response to chemical exposure. 48 hours after plating, the culture medium was replaced with HepaRG Serum-Free Incudtion Media. Cells were exposed to each test chemical in duplicate and maintained in CO2 incubators for another 48 hours. Chemical plates were thawed to room temperature and 200x concentrations of treatment groups were prepared. 8-point conentration-reponse curves were made with the highest exposure at 100 uM, followed by half-log dilutions, all in 0.5% DMSO. Each test plate contained variouse controls, induction positive controls (1mM phenobarbital), cytotoxicity positive controls ([…] aflatoxin B1), vehicle controls (0.5% DMSO), and total lysis controls (0.5% DMSO). Cell morphology images were taken using an Essen IncuCyte FLR automated microscope, with six 96-well plates imaged in about 24 minutes. Images were captured and exported and JPEG files. Spent culture media was transfered to black-well plates for the LDH assay, and remaining media was sorted at -80 C for later use. Cells were treated with RLT buffer and frozen until shipped for gene expression analysis. Total RNA was isolated from the cell suspension in 75 uL of Buffer RLT (Qiagen, Germantown, MD 20874) by Quintiles/Expression Analysis (Durham, NC) using a custom isolation procedure. Total RNA from each plate well was transferred to a preamplification plate. Fluidigm's 96.96 Dynamic ArrayTM (Fluidigm, Amsterdam, the Netherlands) technology was used for gene expression analyses by quantitative reverse transcription polymerase chain reaction (qRT-PCR, performed by Quintiles/Expression Analysis, Durham, NC)89. Standard TaqManTM Assays (Applied Biosystems/ThermoFisher Scientific, Foster City, CA) were used to assess the expression of 93 genes selected based on their selectivity and sensitivity to important hepatic receptors known to be modulated by environmental chemicals; importance in human hepatocyte functionality; and hepatotoxicity. […]

Sequence of Cytochrome P450 3A7 (Homo sapiens) (P24462 whole entry, looked up): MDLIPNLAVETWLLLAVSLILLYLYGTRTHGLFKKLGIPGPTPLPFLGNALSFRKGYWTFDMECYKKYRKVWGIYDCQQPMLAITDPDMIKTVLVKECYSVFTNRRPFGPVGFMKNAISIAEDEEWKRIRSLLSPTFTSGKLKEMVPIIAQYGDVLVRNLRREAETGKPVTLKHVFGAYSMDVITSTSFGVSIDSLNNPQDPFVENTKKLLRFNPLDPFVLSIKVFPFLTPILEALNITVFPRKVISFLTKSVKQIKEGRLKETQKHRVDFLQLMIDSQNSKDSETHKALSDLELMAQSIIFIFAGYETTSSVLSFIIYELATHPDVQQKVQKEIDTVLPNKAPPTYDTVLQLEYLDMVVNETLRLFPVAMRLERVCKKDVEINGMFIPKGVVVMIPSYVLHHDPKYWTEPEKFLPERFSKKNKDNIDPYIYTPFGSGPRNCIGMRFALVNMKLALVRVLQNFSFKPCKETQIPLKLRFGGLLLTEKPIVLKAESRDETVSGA

Row | Structure (SMILES) | AC50 | outcome
1 | CC1(c2ccc(Oc3ccccc3)cc2)OC(=O)N(Nc2ccccc2)C1=O (stereo not given) | 24.8 µM (active) | –
2 | CCOC1Oc2ccc(OS(C)(=O)=O)cc2C1(C)C (stereo not given) | – | inactive
3 | CC(C)N(C(=O)COc1nnc(C(F)(F)F)s1)c1ccc(F)cc1 | – | inactive
4 | C#CCN1C(=O)COc2cc(F)c(N3C(=O)C4=C(CCCC4)C3=O)cc21 | 0.97 µM (active) | –
5 | Cc1[nH]c(=O)n(C(C)(C)C)c(=O)c1Cl | – | inactive
6 | CNC(=O)Oc1cccc(N=CN(C)C)c1 | – | inactive
7 | O=C(O)COc1ccc(Cl)cc1Cl | 27.7 µM (active) | –
8 | CNC(=O)/C=C(\C)OP(=O)(OC)OC | – | inactive
9 | O=C(O)C(F)(F)C(F)(F)C(F)(F)C(F)(F)C(F)(F)C(F)(F)C(F)(F)F | 22.1 µM (active) and 9.92 µM (active) | –
10 | CCC(C)(NC(=O)c1cc(Cl)c(C)c(Cl)c1)C(=O)CCl (stereo not given) | 82.1 µM (active) | –
11 | O=[N+]([O-])c1c(Cl)c(Cl)c(Cl)c(Cl)c1Cl | – | inactive
12 | COc1nn(CSP(=S)(OC)OC)c(=O)s1 | – | inactive
13 | Oc1cc(Cl)ccc1Oc1ccc(Cl)cc1Cl | – | inactive
14 | ClC1C(Cl)C(Cl)C(Cl)C(Cl)C1Cl (stereo not given) | – | inactive
15 | OCCOc1ccccc1 | – | inactive
16 | CCC(C)Nc1c([N+](=O)[O-])cc(C(C)(C)C)cc1[N+](=O)[O-] (stereo not given) | – | inactive
17 | CC(C)(C)C(O)/C(=C\c1ccc(Cl)cc1Cl)n1cncn1 (stereo not given) | – | inactive
18 | CN1CSC(=S)N(C)C1 | – | inactive
19 | CC1(C)C(C=C(Cl)Cl)C1C(=O)OC(C#N)c1ccc(F)c(Oc2ccccc2)c1 (stereo not given) | – | inactive
20 | C[C@H]1[C@H](c2ccc(Cl)cc2)SC(=O)N1C(=O)NC1CCCCC1 | 61.6 µM (active) | –

Row | Structure (SMILES) | AC50 | outcome
21 | CNC(=O)Oc1ccccc1OC(C)C | 1.52 µM (active) | –
22 | CCCN(CCC)c1c([N+](=O)[O-])cc(C(F)(F)F)cc1[N+](=O)[O-] | – | inactive
23 | Oc1ccc(Cl)cc1Cc1ccccc1 | – | inactive
24 | O=S1OCC2C(CO1)C1(Cl)C(Cl)=C(Cl)C2(Cl)C1(Cl)Cl (stereo not given) | 50 µM (active) | –
25 | CCOCN(C(=O)CCl)c1c(C)cccc1CC | 86.2 µM (active) | –
26 | N#CN | – | inactive
27 | COP(=S)(OC)Oc1ccc([N+](=O)[O-])cc1 | – | inactive
28 | CC(C)OC(=O)Nc1cccc(Cl)c1 | – | inactive
29 | CCCN(CCOc1c(Cl)cc(Cl)cc1Cl)C(=O)n1ccnc1 | 32.4 µM (active) | –
30 | CNC(=O)CSP(=S)(OC)OC | – | inactive
31 | N#Cc1c(Cl)c(Cl)c(Cl)c(C#N)c1Cl | 50 µM (active) | –
32 | O=C1c2ccccc2C(=O)N1SC(Cl)(Cl)Cl | – | inactive
33 | O=C(NC(=O)c1c(F)cccc1F)Nc1ccc(OC(F)(F)C(F)OC(F)(F)F)c(Cl)c1 (stereo not given) | – | inactive
34 | CCN(CC)C(=O)SCc1ccc(Cl)cc1 | – | inactive
35 | O=C(Nc1ccccc1)Nc1cnns1 | 50 µM (active) | –
36 | CCc1ccc(C(=O)NN(C(=O)c2cc(C)cc(C)c2)C(C)(C)C)cc1 | 12.1 µM (active) | –
37 | COP(=O)(OC)OC=C(Cl)Cl | – | inactive
38 | CC[C@H](C)[C@H]1O[C@]2(C=C[C@@H]1C)C[C@@H]1C[C@@H](C/C=C(\C)[C@@H](O[C@H]3C[C@H](OC)[C@@H](O[C@H]4C[C@H](OC)[C@@H](O)[C@H](C)O4)[C@H](C)O3)[C@@H](C)/C=C/C=C3\CO[C@@H]4[C@H](O)C(C)=C[C@@H](C(=O)O1)[C@]34O)O2 (tested in a mixture with another compound) | – | inactive
39 | Clc1ccccc1-c1nnc(-c2ccccc2Cl)nn1 | 6.87 µM (active) | –
40 | O=[N+]([O-])/N=C1\NCCN1Cc1ccc(Cl)nc1 | – | inactive
